Dicer processing: human Dicer pre-microRNA cleavage inhibition. Q9UPY3. cat-ELCCA pre-miR-21 Dicer processing, chemiluminescence; hits give high values. z-score at 25 µM. 47,000 compounds, 6% hits. AID 1347074; in the data active = z-score above about 3, passing the limit was not always enough;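 also: plate controls were vehicle for no effect and no enzyme for full effect; higher signal means more uncleaved substrate so more Dicer inhibition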
Starred values were filed as active, the others as inactive. Many of the other results were omitted from the sample, so hits are more common in it than they were.

SMILES	Dicer processing
COc1ccc(C2C(C(=O)c3cccs3)=C(O)C(=O)N2c2nncs2)cc1 (configuration not stated)	-1.2
CC(C)(C)c1csc(-c2ccc(/C=N/Nc3ccccn3)cc2)n1	0.47
Cn1c(-c2ccccc2)cccc1=O	3.8*
CCOCCOC(=O)C1=C(C)NC2=C(C(=O)CCC2)C1c1ccc(SC)cc1 (configuration not stated)	1.1
Nc1sc(-c2ccccc2)cc1-c1n[nH]c(=S)n1Cc1ccccc1	-8.9
O=C(O[C@@H]1CSSC[C@H]1OC(=O)c1ccccc1)c1ccccc1	-0.84
CCc1ccc(Oc2nc3c(c(=O)n(C)c(=O)n3C)n2Cc2ccccc2Cl)cc1	1.7
O=C1SC(Nc2ccccc2F)C(=O)N1c1ccccc1 (configuration not stated)	3.4*
Cc1cc(-c2onc(C)c2-c2noc(C)n2)no1	-0.34
Cc1cc(C)c(C(=O)O)c(CC(C)(C)C(=O)O)c1	-2.3
O=S(=O)(Nc1cccc2cccnc12)c1ccccc1	7.7*
CC(=O)Oc1ccc(C2C(C(=O)OC(C)C)=C(C)NC3=C2C(=O)CCC3)cc1 (configuration not stated)	0
CCO/C=C1/SC(=S)N(c2cc(OC)cc(C(F)(F)F)c2)C1=O	-2.2
Cc1cc(-c2nn(C)c(=O)c3ccccc23)cc(C)c1OC(=O)Nc1ccccc1	-0.42
S=C(NC(Cc1ccccc1)c1ccccc1)NC1CC2C=CC1C2 (configuration not stated)	-0.08
N#C/C(=C\Nc1ccc(Cl)cn1)S(=O)(=O)c1ccccc1	3.2*
Oc1ccc2ncccc2c1C(Nc1ccccn1)c1ccc(Cl)cc1 (configuration not stated)	1.5
COc1ccc(NC(=O)Nc2nc(-c3ccc(C)c(Cl)c3)c(C)s2)cc1OC1CCCC1	0.44
CCc1ccc(C(=O)/C=C/Nc2ccc(Cl)cc2Cl)cc1	-0.38
Cn1c2ccc(Br)cc2c2cc(Br)cc(Br)c21	-0.48
CCCCCc1ccc(C(=O)NC(=S)Nc2c(C(=O)OCC)cnn2C)cc1	-3
Nc1nnc(Sc2c(-c3ccccc3)c3ccc(Cl)cc3[nH]c2=O)s1	-4
CCOC(=O)CN1C(=O)C(=O)c2ccccc21	4.6*
CC(O)CN1C(=O)c2cccc3cccc(c23)C1=O (configuration not stated)	3.2*
Cc1cccc(Nc2nc3nonc3nc2Nc2ccc(F)cc2)c1C	2.4
SMILES	Dicer processing
COc1ccc(S(=O)(=O)Nc2ccc3c(c2)CS(=O)(=O)C3)cc1	-0.04
Cn1ccnc1SCC(=O)Nc1nc(-c2ccc(Cl)cc2)cs1	0.23
COc1cc(C2c3c(oc4ccccc4c3=O)C(=O)N2c2ccccn2)ccc1OCCC(C)C (configuration not stated)	3.5*
Cc1cc(=O)[nH]c(SCc2ccccc2Cl)n1	2.5
CC(=O)OC[C@@H](OC(C)=O)[C@@H](OC(C)=O)[C@@H](OC(C)=O)C(N)=O	-1.8
CC1=C(C(=O)OC2CCCCC2)C(c2coc3ccc(C)cc3c2=O)C2=C(CCCC2=O)N1 (configuration not stated)	3.2*
CC(=O)O[C@@H]1[C@H]2OC(C)(C)O[C@H]2O[C@@H]1C(O)CO (some centres not stated)	-1.4
c1ccc(CCc2nc3ccccc3[nH]2)cc1	3.2*
COc1ccc(C2CC(=O)C3=C(C2)Nc2ccccc2NC3c2ccc(OC)c(O)c2)cc1 (configuration not stated)	1
Cc1ccc2oc3c(c(=O)c2c1)C(c1ccc(O)cc1)N(CCCN1CCOCC1)C3=O (configuration not stated)	1.3
C=CCN1C(=O)C(O)(CC(=O)c2c(C)cc(C)cc2C)c2ccccc21 (configuration not stated)	0.2
Nc1sc(-c2ccccc2)cc1-c1n[nH]c(=S)n1-c1ccc(F)cc1	-0.78
FC(F)(F)c1sc(-c2nc(-c3ccccc3)no2)cc1-c1ccccc1	0.96
O=c1cc(O)c2c(n1-c1ccccc1)CCCCC2	-0.93
CC(C)c1ccc(N2C=Nc3ccc(C(C)C)cc3C2)cc1	0.31
C/C(=N\OCc1cccc(C(=O)N=S(C)c2ccc(C)cc2)c1)c1ccc(Cl)cc1 (configuration not stated)	-1.5
CCOC(=O)c1c(NC(=O)c2cc3ccccc3c(=O)o2)sc(C)c1C	0
COc1cccc(NC(=O)Nc2nnc(COc3ccccc3F)s2)c1	5*
Nc1ccc(C(=O)OCCCc2nc3ccc(N)cc3[nH]2)cc1	-2.3
CCC(C)C(=O)Nc1ncc2c(n1)CC(c1ccc(C(C)C)cc1)CC2=O (configuration not stated)	0.71
Cc1cnc(NS(=O)(=O)c2ccccc2)c(Br)c1	-0.02
CCOC(=O)c1sc(/S(C)=N/C(=O)Nc2ccc(Cl)cc2)c2c1CCC=C2 (configuration not stated)	-1.6
CNC(=S)N(C)NC(=S)NCc1cccs1	0.23
O=S(=O)(NC1Cc2ccccc2C1)c1ccc(Br)s1	-0.63
N#C/C(=C1C=C/C(=N\O)C(Br)=C/1)c1ccccc1	-0.66
SMILES	Dicer processing
CC(C)S(=O)(=O)c1csc(C(=O)N/N=C/c2ccccc2)c1-n1cccc1	1.2
CN(C)c1ccsc1C(=O)NNS(=O)(=O)c1cc(C(F)(F)F)cc(C(F)(F)F)c1	0.8
COc1ccc(OCCCCCCc2c(C)n[nH]c2C)cc1	-0.68
CC(C)c1ccc(C2C(C(=O)c3cccs3)=C(O)C(=O)N2CCN(C)C)cc1 (configuration not stated)	4.7*
COc1cc2c(cc1OC)C(C)N(C(=O)CSCC(=O)O)CC2 (configuration not stated)	0.42
Fc1ccc(-c2cc(-c3nc4c5ccccc5ncn4n3)[nH]n2)cc1	1.2
Cc1cccc(OCCSc2nc3ccccc3n2CCO)c1	5.6*
CCN1C(=O)C2(/C(=C(/O)c3ccc(OC)cc3)C(=O)C(=O)N2CCCN(C)C)c2ccccc21 (configuration not stated)	3.3*
O=C(NNC(=S)NCc1ccccc1)c1ccccc1	0.89
O=C(COc1ccc(Cl)cc1)Nc1ccc(Cl)cn1	0.71
O=C(Nc1nnc(C2CCCO2)s1)c1c(-c2ccccc2)c(-c2ccccc2)n[nH]c1=O (configuration not stated)	0.09
C=C(C)Cn1c(SCCC)nc2sc3c(c2c1=O)CC(C)(C)OC3	4.3
COc1ccccc1N1C(=O)CC(N2CCN(c3ccc(F)cc3)CC2)C1=O (configuration not stated)	0.32
FC(F)(F)Oc1ccc(-n2ccc(-c3ccccc3)nc2=S)cc1	0.03
CCN(C(=O)c1ccc2c(c1)CCO2)c1cccc2ccccc12	-0.12
O=C(NNc1ncccc1C(F)(F)F)c1cccc(C(F)(F)F)c1	-0.2
O=[N+]([O-])c1ccc(N/N=C2\CCSc3ccc(Cl)cc32)cc1	0.41
O=C(NNC(=O)C(Cl)Cl)c1sccc1-n1cccc1	0.96
CN(C)NC(=S)Nc1cccc(Cl)c1Cl	1.1
CC(C)c1cc(C(C)C)c([N+](=O)[O-])c(C(C)C)c1	-3.4
Cc1ccc2ccc(C(Nc3ccccn3)c3cccc(Cl)c3)c(O)c2n1 (configuration not stated)	16*
COc1ccc(C(=O)N2CCc3sccc3C2c2ccc(Cl)cc2)cc1 (configuration not stated)	-1.7
O=C(NCC1CCCO1)c1cc2n(n1)C(C(F)(F)F)CC(c1ccc3c(c1)OCO3)N2 (configuration not stated)	-1.6
Cc1cc(C)cc(NC(=O)Oc2ccccc2N2CCCCC2)c1	10
O=C(Nc1ccc(F)cc1)c1cc2ccccc2o1	-0.2
COc1cc(C)nc(SCC(N)=O)n1	-0.74
N/C(CSc1cccs1)=N\OC(=O)Nc1ccccc1	-2.6
O=C(CC1(O)C(=O)Nc2ccc(Br)cc21)c1ccc2ccccc2c1 (configuration not stated)	-0.36

Source: PubChem BioAssay
